High-throughput results as filed in PubChem.
Most compounds without a hit are left out; they make up all but 4.8% or so of the library.
TIM10 inh – growth inhibitors of isogenic TIM10 control yeast, primary screen, counter-screen for tim10-1 yeast inhibitor project, luminescence, uHTS. S. cerevisiae TIM10 strain growth, BacTiter-Glo luminescence, 24 h. inhibition, % at 10 µM. 1.4% of 330,000 active. AID 463195, 2010;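 active = inhibition of 40% or more at the single tested concentration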;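 also: wild-type TIM10 isogenic control strain grown at permissive 25 °C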
NALP1 yeast inh – NALP1 inflammasome inhibitors in reconstituted yeast, colorimetric, S. cerevisiae, triplicate retest | S. cerevisiae NALP1/ASC/caspase-1 growth, X-gal OD620, 72 h | AID 2071, 2009 | 0.61% of 280,000 active | inhibition, % at 10 µM; in the data active = inhibition mostly above about 24%, no sharp cut-off; inactive = mostly below about 32%
PfHsp90 set2 – growth inhibition of PfHsp90-expressing yeast, primary screen, antimalarial PfHsp90 inhibitor project, S. cerevisiae, BacTiter-Glo luminescence, single point, set 2 | BacTiter-Glo ATP, 48 h; yeast lacking PDR1 and PDR3 efflux regulators | 0.32% of 310,000 active | inhibition, % at 9.4 µM | AID 504621, 2011;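 active = every replicate shows inhibition above about 80%, whatever the replicate mean, limit read from the data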
tim10-1 inh – growth inhibitors of tim10-1 mutant yeast, primary screen, luminescence, uHTS | S. cerevisiae tim10-1 ts strain growth, BacTiter-Glo, 24 h | inhibition, % at 20 µM | 2.2% of 330,000 active | AID 463190, 2010;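 active = inhibition of at least 40%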;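 also: mutant grown at 25 °C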
SKKanGAS inh – S. pyogenes SKKanGAS growth inhibitors in kanamycin, primary screen, streptokinase expression inhibitor project, SKKanGAS strain, BacTiter-Glo luminescence; 6 h; inhibition, % at 7.5 µM; 1.3% of 300,000 active;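 active = mean replicate score, as percent of positive control median, at least 50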;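 also: strain carries kanamycin resistance gene driven by streptokinase promoter and grows in 40 µg/ml kanamycin; loss of luminescence reflects streptokinase promoter inhibition or plain growth inhibition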
tim23-1 inh – growth inhibitors of tim23-1 mutant yeast, primary screen, luminescence, uHTS | S. cerevisiae tim23-1 growth, BacTiter-Glo luminescence, 24 h | inhibition, % at 20 µM | 1.3% of 330,000 active | AID 463212, 2010;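 active = growth inhibition of the mutant yeast at or above 50%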;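 also: temperature-sensitive mutant grown at 25 °C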
tim10-1 confirm – growth inhibitors of tim10-1 mutant yeast, confirmation, single concentration, luminescence, S. cerevisiae; shares compounds with tim10-1 inh; S. cerevisiae tim10-1 ts strain growth, BacTiter-Glo, 24 h; inhibition, % at 20 µM; 56% of 7,400 active;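 active = inhibition of yeast growth at or above a set limit in either of two repeat tests at 20 µM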;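 also: tim10-1 mutant grown at permissive 25 °C to find synthetic lethal compounds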
TIM10 conf – growth inhibitors of wild-type TIM10 yeast, confirmation, counter-screen for tim10-1 synthetic lethality project, single concentration, luminescence, S. cerevisiae. 63% of 4,600 active. S. cerevisiae tim10 strain growth, BacTiter-Glo luminescence, 24 h. inhibition, % at 10 µM. shares compounds with TIM10 inh;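 active = inhibition of yeast growth at or above a set limit in either of two replicates at 10 µM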; also: this counterscreen used the strain with wild-type TIM10
tim23-1 conf – tim23-1 mutant yeast growth inhibitors, confirmation, luminescence, single concentration. shares compounds with tim23-1 inh. AID 463218, 2010. S. cerevisiae tim23-1 growth, BacTiter-Glo luminescence, 24 h. 83% of 4,400 active. inhibition, % at 20 µM;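 active = inhibition above about 39% in either of two replicate wells at 20 µM, limit read from the data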;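 also: temperature-sensitive tim23-1 mutant grown at 25 °C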
Numbers stand for hits.

How did CCCN1CCN(C(=O)Cn2cccc2C(=O)c2ccccc2)CC1 do in these assays?
TIM10 inh: inactive; NALP1 yeast inh: inactive; PfHsp90 set2: inactive; tim10-1 inh: inactive; SKKanGAS inh: inactive; tim23-1 inh: inactive

Results for COc1ccc(C(=O)Cn2cc([N+](=O)[O-])nc2C)cc1 ?
TIM10 inh: inactive; NALP1 yeast inh: inactive; PfHsp90 set2: inactive; tim10-1 inh: inactive; SKKanGAS inh: inactive; tim23-1 inh: inactive

How did CCSc1nnc2ccc(-c3cccs3)nn12 do in these assays?
TIM10 inh: inactive; NALP1 yeast inh: inactive; PfHsp90 set2: inactive; tim10-1 inh: inactive; SKKanGAS inh: inactive; tim23-1 inh: inactive

Results for COc1ccc(C(=O)Oc2c(CN3CCOCC3)cc(Cl)c3cccnc23)cc1 ?
TIM10 inh: inactive; NALP1 yeast inh: inactive; PfHsp90 set2: inactive; tim10-1 inh: 41; SKKanGAS inh: inactive; tim23-1 inh: 54; tim10-1 confirm: 33; tim23-1 conf: 46

Results for O=C(Cc1c(F)cccc1Cl)OCC(=O)N1CCN(c2ccccc2)CC1 ?
TIM10 inh: inactive; PfHsp90 set2: inactive; tim10-1 inh: inactive; tim23-1 inh: inactive

How did CN1CCN(Cn2cc(/C=C/C(=O)c3ccccc3)c3ccccc32)CC1 do in these assays?
TIM10 inh: 66.7; NALP1 yeast inh: inactive; PfHsp90 set2: inactive; tim10-1 inh: 61.6; SKKanGAS inh: inactive; tim23-1 inh: inactive; tim10-1 confirm: inactive; TIM10 conf: 65.2

Results for COc1ccc(C(=O)Nc2ccccc2C(=O)N/N=C/c2ccco2)cc1 ?
TIM10 inh: 47; NALP1 yeast inh: inactive; PfHsp90 set2: inactive; tim10-1 inh: 67; SKKanGAS inh: inactive; tim23-1 inh: 72; tim10-1 confirm: 68; TIM10 conf: 43; tim23-1 conf: 72

How did CCC(=O)Nc1cccc(-c2csc(-c3ccccc3)n2)c1 do in these assays?
TIM10 inh: 52; NALP1 yeast inh: inactive; PfHsp90 set2: inactive; tim10-1 inh: 40; SKKanGAS inh: inactive; tim23-1 inh: 55; tim10-1 confirm: 35; TIM10 conf: inactive; tim23-1 conf: 60

How did Cc1cc(C)nc(S/C=C/C(=O)c2ccccc2F)n1 do in these assays?
TIM10 inh: 53.4; NALP1 yeast inh: inactive; PfHsp90 set2: inactive; tim10-1 inh: 43.4; SKKanGAS inh: inactive; tim23-1 inh: 63.8; tim10-1 confirm: inactive; TIM10 conf: 53.2; tim23-1 conf: 63.2

What do the screens show for `CCc1ccccc1NC1Nc2cc(C)nn2S1` (stereo not given)?
TIM10 inh: inactive; NALP1 yeast inh: inactive; PfHsp90 set2: inactive; tim10-1 inh: inactive; SKKanGAS inh: inactive; tim23-1 inh: inactive

Results for O=C(O)c1cc(S(=O)(=O)N2CCCc3ccccc32)ccc1Cl ?
NALP1 yeast inh: inactive; PfHsp90 set2: inactive; SKKanGAS inh: inactive

What do the screens show for `CCN(CC)CCN(C(=O)CCS(=O)(=O)c1ccccc1)c1nc2cc(C)cc(C)c2s1`?
TIM10 inh: 44; NALP1 yeast inh: inactive; PfHsp90 set2: inactive; tim10-1 inh: 51; SKKanGAS inh: inconclusive; tim23-1 inh: 55; tim10-1 confirm: inactive; TIM10 conf: 30; tim23-1 conf: 39

Results for CC1CCC(=C(C#N)C(=O)Nc2cccc(Cl)c2)CC1 (stereo not given) ?
TIM10 inh: inactive; NALP1 yeast inh: inactive; PfHsp90 set2: inactive; tim10-1 inh: 45; SKKanGAS inh: inactive; tim23-1 inh: 60; tim10-1 confirm: 42; tim23-1 conf: 51

Results for Cc1ccc(/C(N)=N/OC(=O)c2cccc(F)c2)cc1 ?
TIM10 inh: 76; NALP1 yeast inh: inactive; PfHsp90 set2: inactive; tim10-1 inh: 64; SKKanGAS inh: inactive; tim23-1 inh: 70; tim10-1 confirm: 48; TIM10 conf: 79; tim23-1 conf: 40

What do the screens show for `Cc1cc2n(n1)SC(Nc1cc(Cl)ccc1Cl)N2` (stereo not given)?
TIM10 inh: 48; NALP1 yeast inh: inactive; PfHsp90 set2: inactive; tim10-1 inh: 47; SKKanGAS inh: inactive; tim23-1 inh: 55; tim10-1 confirm: 35; TIM10 conf: 45; tim23-1 conf: 37

What do the screens show for `CNC(=O)c1c(NC(=O)c2ccco2)sc2c1CCCC2`?
TIM10 inh: inactive; NALP1 yeast inh: inactive; PfHsp90 set2: inactive; tim10-1 inh: 58; SKKanGAS inh: inconclusive; tim23-1 inh: 58; tim10-1 confirm: 39; tim23-1 conf: 48

What do the screens show for `Oc1ccccc1-c1cc(-c2cccc(F)c2)n[nH]1`?
TIM10 inh: inactive; NALP1 yeast inh: inactive; PfHsp90 set2: inactive; tim10-1 inh: 41; SKKanGAS inh: inactive; tim23-1 inh: 64; tim10-1 confirm: inactive; tim23-1 conf: 52

Results for O=C(CSCCO)Nc1cccc(C(F)(F)F)c1 ?
TIM10 inh: inactive; NALP1 yeast inh: inactive; PfHsp90 set2: inactive; tim10-1 inh: inactive; SKKanGAS inh: inactive; tim23-1 inh: inactive

Results for Cc1cccc(C(=O)/C=C2/c3ccccc3CC(C)(C)N2C)c1 ?
TIM10 inh: inactive; NALP1 yeast inh: inactive; PfHsp90 set2: inactive; tim10-1 inh: inactive; SKKanGAS inh: inactive; tim23-1 inh: inactive

How did O=C(Nc1nc2cc3c(cc2s1)OCCO3)c1ccco1 do in these assays?
TIM10 inh: 43.2; NALP1 yeast inh: inactive; PfHsp90 set2: inactive; tim10-1 inh: 48.7; SKKanGAS inh: 61.6; tim23-1 inh: 75.0; tim10-1 confirm: 41.1; TIM10 conf: 40.6; tim23-1 conf: 60.0

How did CC1CC(C)CN(c2oc(-c3ccco3)nc2C#N)C1 (stereo not given) do in these assays?
TIM10 inh: inactive; NALP1 yeast inh: inactive; PfHsp90 set2: inactive; tim10-1 inh: inactive; SKKanGAS inh: inactive; tim23-1 inh: inactive

How did Cc1nc2c(ccc3nc(NC(=O)C(c4ccccc4)c4ccccc4)sc32)s1 do in these assays?
TIM10 inh: inactive; NALP1 yeast inh: inactive; PfHsp90 set2: inactive; tim10-1 inh: inactive; SKKanGAS inh: inactive; tim23-1 inh: inactive
